From PubChem
CYP2C9 inh = blocks human cytochrome P450 2C9; P11712; CYP2C9 Supersomes, luciferin-H conversion, luminescence; inhibition, % at 5 µM; 96,000 tested, 20% active;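 active = blocking of liver enzyme CYP2C9 beyond about 50% at 5 µM, limit read from the data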
Mac1 fbg enh = enhancers of human CD11b/CD18 binding to fibrinogen. P05107+P11215. activation, % at 10 µM. 93,000 tested, 0.07% active. K562 CD11b/CD18 adhesion to fibrinogen, ATPlite luminescence;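 active = 10 µM primary screen giving 50% or more activity, confirmed by 40% or more on retest at that dose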
CYP2C19 act = activators of human cytochrome P450 2C19; recombinant CYP2C19, luciferin-H EGE luminescence; active compounds read high; 0 = fully inhibited enzyme, 1 = untreated enzyme; P33261; activation factor at 5 µM; 96,000 tested, under 10 active;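 active = activation factor of at least 2 at 5 µM in the primary screen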;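 note: 0 = wells with 2.5 mM tranylcypromine and 1 = vehicle-only wells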
CYP2C19 inhib = human CYP2C19 inhibition; 96,000 tested, 21% active; CYP2C19 Supersomes, luciferin-H EGE luminescence, 30 min; AID 778; inhibition, % at 5 µM; P33261;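 active = CYP2C19 inhibition above a set limit at 5 µM in the primary screen, cut at about 50% in these data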;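 note: plate controls were negative control wells for no effect and 2.5 mM tranylcypromine positive control for full effect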
Mac1 fbg inh = blocks human CD11b/CD18 adhesion to fibrinogen. K562 CD11b/CD18 adhesion to fibrinogen, ATPlite luminescence; Mn2+ added to activate the integrin. inhibition, % at 10 µM. 93,000 tested, 0.54% active. AID 1497;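 active = primary inhibition of 50% or more at 10 µM, then 40% or more on retest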
CYP2C9 act = increases human cytochrome P450 2C9 activity; P11712; recombinant CYP2C9, luciferin-H conversion, luminescence; active compounds read high; factor 1 = untreated enzyme, 0 = blocked; activation factor at 5 µM; 96,000 tested, 1.4% active; AID 1024;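 active = activation factor of 2 or more for CYP2C9 at a 5 µM dose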;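 note: 0 = sulfaphenazole-blocked wells and 1 = vehicle-only wells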
* = called active by the depositor; nt = no result shown. In the library only some 28% were active in any assay of this set; here they are far more common.

SMILES	CYP2C9 inh	Mac1 fbg enh	CYP2C19 act	CYP2C19 inhib	Mac1 fbg inh	CYP2C9 act
COc1cc2c(cc1OC)C(C)N(C(=O)C1COc3ccccc3O1)CC2 (stereo not drawn)	57*	-2	0.2	80*	-8	0.4
CN(C)C(CNC(=O)c1cccnc1Sc1ccccc1)c1ccco1 (stereo not drawn)	10	-1	0.9	12	-25	0.9
O=C(Nc1c(F)c(F)c(F)c(F)c1F)C1CCCCC1	14	-3	0.8	16	5	0.9
OC(CN1CCN(c2ccccn2)CC1)Cn1c2ccccc2c2ccccc21 (stereo not drawn)	54*	nt	0.4	57*	nt	0.5
C=CCn1c(CCCOc2ccc(Cl)cc2Cl)nnc1SCC(=O)Nc1nccs1	-7	-3	1.1	-9	-10	1.1
COc1ccccc1-c1nc(C#N)c(N2CCN(c3ccccc3)CC2)o1	0	nt	0.2	80*	nt	1
CCOC(=O)c1cnc(SCC(=O)Nc2nc(C)c(C)s2)nc1N	91*	-5	0.5	51*	2	0.1
O=C(CCCSc1nc2ccccc2s1)Nc1nccs1	88*	3	0.2	79*	-13	0.1
COc1cccc(Oc2cn[nH]c2-c2ccc(OC)cc2O)c1	100*	1	0	99*	17	0
CCSc1ncnc2c1sc1nc3c(cc12)COC(C)(C)C3	nt	-3	nt	nt	15	nt
COc1ccc(C(=O)CSc2ncn[nH]2)cc1OC	-15	2	0.7	29	-6	1.1
COc1ccc(C2(C(=O)NCCCN(C)C)CCOCC2)cc1	-6	0	1.3	-30	3	1.1
CCCCC(=O)Nc1ccc(C(=O)NNC(=O)CCCOc2ccc(Cl)cc2Cl)cc1	nt	32	nt	nt	-29	nt
Cn1cccc1Cc1nnc(SCC(=O)Nc2ccc3c(c2)OCO3)n1-c1ccc(F)cc1	44	0	0.6	40	0	0.6
Cc1nnc(-c2cnn(C)c2N)n1Cc1cccc(Cl)c1	4	-5	0.9	9	8	1
COc1ccc(N2CCN(C(=O)CCCOc3cc(=O)n(C)c4ccccc34)CC2)cc1	88*	4	0.1	88*	-5	0.1
CCN(CC)S(=O)(=O)c1ccc(-c2nnc(SCC(=O)Nc3nc(C)cs3)o2)cc1	46	1	0.9	7	10	0.5
O=C(Cc1ccc(S(=O)(=O)N2CCOCC2)s1)Nc1nc2c(s1)CCCC2	39	13	0.8	16	25	0.6
CCCn1nc2cc(C(=O)NC3CCCc4ccccc43)ccc2c1OCC (stereo not drawn)	-11	nt	1	4	nt	1.1
Cc1ccc(NC(C(N)=O)c2c(C)[nH]c(=O)[nH]c2=O)cc1 (stereo not drawn)	5	-1	1	-4	2	0.9
CCOC(=O)Cn1c(-c2nonc2NC(=O)c2ccccc2F)nc2ccccc21	92*	24	0.5	50	-14	0.1
CCC(CC)C1C(C#N)=C(N)Oc2n[nH]c(C)c21 (stereo not drawn)	57*	0	0.2	82*	-2	0.4
O=C(Nc1ccc2ccccc2c1)c1cnccn1	-22	16	0.4	56*	-8	1.2
CC(C)(C)C1CCC2(CC1)Nc1cccc3cccc(c13)N2	80*	-1	0	96*	14	0.2
CC(=O)C1=C(C)NC(SCC(N)=O)=C(C#N)C1c1cccnc1 (stereo not drawn)	4	-5	1	4	-6	1
CC1=C(C(=O)OCC(C)C)C(c2cccc(F)c2)N2C(=O)C(C)SC2=N1 (stereo not drawn)	75*	9	0.3	75*	-15	0.3
O=C(CCCc1cccs1)N1CCN(S(=O)(=O)c2ccccc2Br)CC1	69*	-4	0.5	48	10	0.3
COc1cccc(C2=NOC(C(=O)NCc3ccccc3)C2)c1 (stereo not drawn)	-24	-2	0.5	50*	31	1.2
CC1=NC(=O)C(N=Nc2cccc(O)c2)N1c1ccccc1 (stereo not drawn)	39	-2	0.8	20	8	0.6
